Only some compounds are listed: those with a hit (about 7.5% of all), similar ones and a draw of the others.
ELG1 genotox = qHTS screen for small molecules that induce genotoxicity in human embryonic kidney (HEK293T) cells expressing luciferase-tagged ELG1; Potency, µM (series often up to 46 µM), most hits filed as activators; actives 1.3% (n = 330,000); HEK293T ELG1-luciferase reporter, luminescence, 16 h; note: nearly all actives have a fitted effect of over 60% in size
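Cells (2,000/well) expressing the ELG1-luciferase fusion are dosed by pin tool and kept 16 hr at 37 °C, 5% CO2. Signal comes from ONE-Glo luciferase reagent after 30 min at room temperature.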
FLuc modulator = qHTS profiling assay for firefly luciferase inhibitor/activator using purifed enzyme and Km concentrations of substrates (counterscreen for miR-21 project); Luciferin 4-monooxygenase (Photinus pyralis), P08659; purified FLuc, Km substrates, luminescence inhibition; Potency, µM (top dose mostly 57.5 µM), hits mostly inhibitors; actives 6.9% (n = 360,000); AID 588342, 2011; note: nearly all actives have a fitted effect of over 55% in size
Target sequence (P08659 whole entry, looked up): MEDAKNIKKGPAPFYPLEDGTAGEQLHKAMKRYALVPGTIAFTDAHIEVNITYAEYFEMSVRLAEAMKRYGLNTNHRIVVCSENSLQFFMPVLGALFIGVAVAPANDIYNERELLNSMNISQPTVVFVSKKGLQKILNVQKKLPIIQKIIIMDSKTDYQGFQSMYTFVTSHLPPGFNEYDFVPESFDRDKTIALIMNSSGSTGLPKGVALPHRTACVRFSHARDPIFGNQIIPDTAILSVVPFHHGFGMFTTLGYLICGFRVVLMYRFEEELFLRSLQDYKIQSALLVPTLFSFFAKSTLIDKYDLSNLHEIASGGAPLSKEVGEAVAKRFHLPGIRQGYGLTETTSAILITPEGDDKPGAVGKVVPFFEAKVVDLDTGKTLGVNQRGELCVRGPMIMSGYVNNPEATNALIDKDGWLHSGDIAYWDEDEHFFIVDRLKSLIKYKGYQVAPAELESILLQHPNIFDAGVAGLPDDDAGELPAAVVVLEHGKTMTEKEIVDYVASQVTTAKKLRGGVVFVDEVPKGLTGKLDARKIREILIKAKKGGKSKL
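Purified P. pyralis luciferase, 10 nM final, with Km-level 10 uM D-luciferin and 10 uM ATP in 50 mM Tris acetate pH 7.5, 10 mM Mg acetate, 0.01% Tween-20, 0.05% BSA; 6-point qHTS titration about 60 µM downward; luminescence read.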
NPC1 prom act = qHTS Assay for NPC1 Promoter Activators | Huh7 NPC1 promoter luciferase reporter, 24 h | Potency, µM (titrated, usually from 9.22 µM), actives largely listed as activators | actives 2.4% (n = 320,000) | AID 485313, 2010; note: nearly all actives have a fitted effect of over 60% in size
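Cells: Huh7 expressing luciferase under the NPC1 promoter, 1500/well. Seeded 2 h, compound added, incubated 24 h at 37 °C. Luciferase reagent, 10 min ambient, then luminescence.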
Rab9 prom act = qHTS Assay for Rab9 Promoter Activators; Huh7 Rab9 promoter-luciferase reporter, luminescence, 24 h; Potency, µM (doses to about 9.22 µM), usual class: activators; actives 2.8% (n = 320,000); AID 485297, 2010; note: nearly all actives have a fitted effect of over 60% in size
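Quantitative HTS format; Huh7 Rab9-luciferase reporter cells (1500/well) receive compound 2 h post-plating, incubate 24 h at 37 °C, then get luciferase reagent for 10 min before luminescence reading.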
SMN2 splice enh = qHTS Assay for Enhancers of SMN2 Splice Variant Expression. HEK293 SMN2-luciferase splicing reporter, luminescence, 30-36 h. Potency, µM (highest dose often 46.1 µM), hits mostly activators. AID 1458, 2008. actives 2.8% (n = 210,000); note: nearly all actives have a fitted effect of over 55% in size
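HEK293 cells carry an SMN2 […]–luciferase reporter in which exon 7 inclusion puts luciferase in frame. Cells were plated 10-12 h before compound addition, then incubated 30-36 h at 37C. ONE-Glo luminescence was read; sodium butyrate at 4.5 mM final served as control.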
A number is an active result; i = inactive; ? = inconclusive; nt = not tested or not shown; [ ] = another dose, or the depositor's remark. Calls come from the whole dose curve; as a rule, active = well fitted curve in the direction sought with a large enough effect; inconclusive = small, poorly fitted or top-dose-only effect, or another doubt; inactive = no such curve, though single readings can be large; an effect the other way counts as inactive or inconclusive.

SMILES | ELG1 genotox | FLuc modulator | NPC1 prom act | Rab9 prom act | SMN2 splice enh
Cc1ccc(CNC(=O)COC(=O)CCCOc2ccc(Cl)cc2Cl)cc1 | i | ? | i | i | i
Cc1ccc(NC(=O)c2ccc(Cl)c(N3C(=O)C=CC3=O)c2)cc1 | i | 9.5µM | i | i | i
O=S(=O)(c1ccccc1)N1c2cc(Cl)ccc2Oc2nc3ccccc3nc21 | i | 13µM | i | i | ?
CCOc1ccc(CNC(=O)c2cc3c(=O)oc4ccc(C)cc4c3s2)cc1 | nt | i | nt | nt | i
CCOC(=O)Cn1cnc2c(cnn2-c2ccc(C)c(C)c2)c1=O | nt | 21µM | nt | nt | i
COc1ccc(OC)c2c1C(=O)c1ccccc1C2=O | i | i | i | i | i
COc1ccc(OC(=O)N2CCOCC2)cc1 | i | i | i | i | nt
Clc1cccc(-n2ncc3c(N4CCCCCC4)ncnc32)c1 | nt | 1.69µM | nt | nt | nt
O=C(Nc1ccc(F)cc1)c1ncn(-c2ccccc2)n1 | nt | 11µM | nt | nt | 14µM
O=C(N/N=C/c1cccnc1)c1cc(-c2ccc(Br)cc2)nc2ccccc12 | i | 6.7µM | i | i | nt
COC(=O)COc1ccc2c(c1)O/C(=C\c1cccc([N+](=O)[O-])c1)C2=O | i | i | i | i | nt
CCC(=O)Nc1ccc(C(=O)Nc2cccc(C)n2)cc1 | ? | 17µM | 3.5µM | 2.5µM | nt
COc1ccc(S(=O)(=O)N2CCCCC2)cc1NC(=O)[C@@H]1CCCN1C(=O)c1cccs1 | i | nt | i | i | nt
O=C(COC(=O)c1cnccn1)c1ccc(Cl)cc1 | i | 19µM | i | i | i
Nc1cccc2c1C(=O)N(CCOc1ccccc1F)C2=O | 0.41µM | 0.76µM | 0.35µM | 0.35µM | nt
COc1ccc(Nc2nc(-c3sc(C)nc3C)cs2)cc1 | i | 15µM | i | i | nt
O=C(c1ccc2oc(CCCc3ccccc3)nc2c1)N1CCCC(CCCO)C1 (configuration not stated) | i | i | i | i | nt
CN(C)N=Nc1ccc(-c2cn(Cc3ccccc3)cn2)cc1 | ? | 19µM | 2.8µM | ? | nt
COc1ccc(C(=O)Nc2nc3ccccc3[nH]2)cc1S(=O)(=O)N1CCCC1 | i | ? | i | i | i
O=C(/C=C/c1ccc2ccccc2n1)c1cc(Cl)ccc1O | i | 4.8µM | i | i | nt
O=C(Oc1ccc2c(c1)C(=O)c1ccccc1CO2)c1ccccc1 | ? | 21µM | i | i | i
O=C(Nc1c(C(=O)O)oc2ccccc12)c1ccc(C(F)(F)F)cc1 | nt | 9.53µM | nt | nt | nt
c1ccc(-c2nnc3sc(-c4csc5c4CCCC5)nn23)cc1 | i | 15µM | i | i | ?
CCN(C(=O)c1ccco1)c1nnc(-c2cccnc2)s1 | ? | 13.5µM | ? | ? | nt
Oc1ccc(-c2cn3ccccc3n2)cc1 | ? | 5.4µM | 2.2µM | 2.8µM | nt
SMILES | ELG1 genotox | FLuc modulator | NPC1 prom act | Rab9 prom act | SMN2 splice enh
Cc1ccc(NC(=S)NCC(C)C)cc1 | i | 19µM | i | i | ?
O=C1C=C(Nc2ccc(Cl)cc2)CC(c2ccc(Cl)cc2)C1 (configuration not stated) | i | 10.7µM | i | i | i
Cc1ccc(Cn2ncc3c(NCCN(C)C)ncnc32)cc1 | i | i | i | i | nt
Cc1oc(-c2ccc(-c3ccccc3)cc2)nc1CN1CCN(CC(=O)N(C)C)CC1 | ? | 5.4µM | ? | ? | nt
Nc1nc2ccc([N+](=O)[O-])cc2[nH]1 | i | i | i | i | nt
O=C(NCCc1ccccn1)c1cc2ccccc2o1 | ? | ? | 3.5µM | ? | nt
O=C(CSc1nc(-c2ccc(F)cc2)[nH]c1-c1ccccc1)NCC1CCCO1 (configuration not stated) | nt | i | nt | nt | i
Cc1ccc(/C=C/c2nnc(-c3ccccc3)o2)cc1 | ? | 5.4µM | 0.89µM | 1.1µM | ?
CCOC(=O)c1ccc(N=Nc2c(C)c(C#N)c(O)[nH]c2=O)cc1 | ? | 2.7µM | i | 4.5µM | i
Cc1cccc(-c2ncc(S(=O)(=O)C(C)(C)C)c(N)n2)c1 | i | ? | 4µM | 3.2µM | nt
O=C(O)CN1C(=O)/C(=C\c2cccc(OC(=O)c3ccco3)c2)SC1=S | i | 24µM | i | i | nt
Cc1ccc(C(C(=O)NC2CCCCC2)N(C(=O)c2csnn2)C2CC2)cc1 (configuration not stated) | i | ? | i | i | nt
CCSc1nc2c(cnn2-c2ccccc2)c(=O)n1N | ? | 13µM | 2.2µM | 1.3µM | nt
O=C(NCCc1ccc(Cl)cc1)c1n[nH]c2ccccc12 | i | ? | i | ? | i
COC(=O)c1ccc(CSc2ccc3nnc(-c4cccc(F)c4)n3n2)o1 | i | i | i | i | ?
COC(=O)CCCC(=O)NC1CCCc2c1cnn2-c1ccc(F)cc1F (configuration not stated) | i | i | i | i | nt
CCCN(C(=O)c1nc2nc(C)cc(C)n2n1)c1c(N)n(Cc2ccccc2)c(=O)[nH]c1=O | i | i | i | i | nt
COc1ccc(/C=C(/C#N)c2nc(-c3cc4ccccc4oc3=O)cs2)cc1 | nt | i | nt | nt | i
Nc1ccc(CSc2ccc(Cl)cc2)cc1 | ? | 27µM | ? | ? | i
Cn1nccc1C(=O)N/N=C/c1ccccc1[N+](=O)[O-] | ? | 13µM | 2.5µM | 2.8µM | nt
Cc1ccccc1-c1nnn(Cc2ccc(F)cc2Cl)n1 | i | 17µM | i | i[1.84 µM] | nt
O/N=C/c1ccc(OCc2ccccc2)c(Cl)c1 | 16.4µM | 4.78µM | ? | 3.55µM | 11.2µM
COc1ccc2nc(SCc3cccc(C)c3)nc(C)c2c1 | ? | 11µM | ? | 4µM | 20µM
Nc1cnc(Nc2ccc(Br)cc2)nc1N | ? | 15µM | i | ? | nt
O=C(Nc1nc2ccccc2[nH]1)C1CCC1 | ? | 17µM | ? | 2.8µM | 13µM
SMILES | ELG1 genotox | FLuc modulator | NPC1 prom act | Rab9 prom act | SMN2 splice enh
Cc1cc(C(=O)Nc2sc3c(c2C#N)CCC(C)C3)cs1 (configuration not stated) | 4.61µM | ? | 1.26µM | 0.562µM | 3.98µM
Cc1ccc(NC(=O)N2CCCCC2)cc1NC(=O)N1CCCCC1 | i | ? | i | i | nt
Cc1ccnc(SCC(=O)N2CCc3ccccc32)n1 | ? | ? | 3.2µM | 2.8µM | nt
CCn1c(/C=C/c2ccccc2Cl)nc2ccccc2c1=O | i | 27µM | i | i | nt
O=C(O)COc1ccccc1/C=N/NC(=O)CNC(=O)c1ccco1 | i | i | i | i | nt
COC(=O)N/N=C(\C)c1cccs1 | i | i | i | i | nt
N/C(=N\OC(=O)c1cc([N+](=O)[O-])ccc1Cl)c1ccccn1 | i | 24µM | i | i | nt
CN(CC(=O)Nc1ccc(OC(F)(F)F)cc1)C(=O)/C=C/c1cc2c(cc1[N+](=O)[O-])OCO2 | i | i | i | i | nt
COc1cccc(C2=Nc3cccc4cccc(c34)N2)c1 | i | 12µM | ? | i | i
CCSc1ccc2cc(OC)ccc2[n+]1CC | i | i | i | i | i
COc1ccc(S(=O)(=O)N2CCc3cc(OC)c(OC)cc3C2)cc1 | i | i | i | i | nt
N/C(=N\OC(=O)c1cccc2ccccc12)c1cccc([N+](=O)[O-])c1 | i | ? | i | i | i
COC(=O)c1sccc1NC(=O)c1ccc(C)o1 | i | i | i | i | i
O=C(CCc1nnc(-c2ccc3c(c2)OCO3)o1)N1CCC(c2ccc(F)cc2)C1 (configuration not stated) | ? | 19µM | i | ? | nt
